The sample as a whole holds a higher share of hits than the screen did.
Shiga toxin inh: Shiga toxin inhibition. Vero cells, Shiga toxin protein synthesis inhibition reporter. inhibition, % at 38.7 µM. actives 9.2% (n = 290,000). AID 2315; in the data active = inhibition mostly above about 28%, no sharp cut-off; inactive = mostly below about 43%
RE007 growth inh: less growth of the S. pombe RE007 Vpr strain; S. pombe RE007 Vpr strain, BacTiter-Glo ATP luminescence, 24 h; Potency, µM (highest dose often 92.2 µM), most hits filed as inhibitors; actives 0.21% (n = 360,000); active = well fitted falling curve with a large enough effect; inconclusive = small, poorly fitted or top-dose-only effect; inactive = no such curve, though single readings can be large or run the other way; also: nearly all actives have a fitted effect of over 50% in size
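Fission yeast strain RE007, carrying one chromosomally integrated HIV-1 vpr copy, was seeded at OD 0.01 in PMG+AL medium with 23 nL pinned compound. After 24 h at 30 °C and 99% humidity, viability was read by BacTiter-Glo luminescence.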
Giardia FBPA inh: Giardia lamblia aldolase inhibition; A8B2U2; purified Giardia FBPA; Potency, µM (titrated, usually from 59.6 µM), hits mostly inhibitors; actives 0.71% (n = 290,000); also: nearly all actives have a fitted effect of over 55% in size
Target sequence (A8B2U2 whole entry, looked up): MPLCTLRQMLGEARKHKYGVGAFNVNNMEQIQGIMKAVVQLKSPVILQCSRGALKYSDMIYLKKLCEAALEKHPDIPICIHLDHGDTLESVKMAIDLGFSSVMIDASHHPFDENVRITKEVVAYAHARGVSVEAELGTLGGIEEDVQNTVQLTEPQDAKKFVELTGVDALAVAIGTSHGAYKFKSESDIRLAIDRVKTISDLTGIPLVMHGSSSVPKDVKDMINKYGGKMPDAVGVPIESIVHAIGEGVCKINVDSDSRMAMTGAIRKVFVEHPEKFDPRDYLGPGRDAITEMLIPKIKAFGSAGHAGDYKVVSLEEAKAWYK
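40 nM FBPA preincubated 10 min at RT with compound (up to 57.5 uM final), then substrate plus GAPDH/TPI/NAD/arsenate coupling and diaphorase/resazurin added. Fluorescence read after 20 min at RT, 525/598 nm.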
TbPYK inhibitor: inhibitors of Trypanosoma brucei pyruvate kinase; Q57TT1; Potency, µM (series often up to 76.8 µM), most hits filed as inhibitors; TbPYK enzyme, Kinase-Glo Plus ATP luminescence, 45 min; actives 0.12% (n = 410,000); also: nearly all actives have a fitted effect of over 50% in size
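Readout: single end-point luminescence (Kinase-Glo Plus, 10 min). Reaction conditions were TbPYK/substrate plus 130 uM ADP, 45 min at RT, pH 7.2 TEA buffer. No-enzyme wells served as controls, and data were normalized before concentration-response fitting.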
LmPK inhibitor: LmPK (Leishmania mexicana) enzyme inhibition; actives 0.37% (n = 290,000); Potency, µM (series often up to 57.5 µM), actives largely listed as inhibitors; AID 1721; Q27686; purified LmPK, Kinase-Glo ATP luminescence, 1 h
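Purified LmPK (0.1 nM) with 0.5 mM PEP and 0.1 mM ADP in imidazole buffer pH 7.2 with MgCl2/KCl, 1 h at room temperature. ATP formed was read by luciferase luminescence and normalized to no-enzyme and uninhibited controls.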
Cycloheximide cs: counter-screen for Shiga toxin inhibitors: cycloheximide protein synthesis inhibition; actives 12% (n = 300,000); AID 2314; cell reporter, cycloheximide protein synthesis inhibition counterscreen; max response, %; in the data active = max response mostly above about 13%, no sharp cut-off; inactive = mostly below about 14%; also: read at 38.3 µM for the half of the compounds with a filed dose
A number is an active result; - = inactive; ? = inconclusive; . = not tested or not shown; + = active, no number; [ ] = another dose, or the depositor's remark. Unless noted, calls follow the shape of the dose curve; as a rule, active = well fitted curve in the direction sought with a large enough effect; inconclusive = small, poorly fitted or top-dose-only effect, or another doubt; inactive = no such curve, though single readings can be large; an effect the other way counts as inactive or inconclusive.

SMILES | Shiga toxin inh | RE007 growth inh | Giardia FBPA inh | TbPYK inhibitor | LmPK inhibitor | Cycloheximide cs
Cc1nn(C)cc1S(=O)(=O)N1CCCCC1C (configuration not stated) | - | - | . | - | - | -
COC(=O)c1ccc(CC(=O)c2nc3ccccc3s2)cc1 | - | - | - | - | - | 20
COC(=O)C(C)Oc1ccc(-c2nccc(-c3ccc(F)cc3)n2)cc1 (configuration not stated) | - | - | - | - | - | -
CCN1CCn2c3c(c4cc(C)ccc42)CCCC31 (configuration not stated) | - | - | - | - | - | 25
S=c1[nH]nc(-c2cc(-c3ccco3)[nH]n2)n1-c1ccccc1 | - | - | - | ? | 13µM | -
CCC(Sc1nc2n[nH]c(C)c2c(=N)n1-c1ccc(Br)cc1)C(=O)N(CC)CC (configuration not stated) | . | . | . | -[15.4 µM] | . | .
Fc1ccc(COc2cccc3cccnc23)cc1 | 91.2 | - | - | - | - | 40.6
Cc1cc(C(=O)Nc2cccc(O)c2)co1 | - | - | - | - | - | 32
COc1ccc(C2c3[nH]c4ccccc4c3CCN2C(=O)c2ccccc2C(C)=O)c(F)c1 (configuration not stated) | 29 | - | - | - | - | 18
CCc1ccc(NC(=O)c2ccccc2SC)cc1 | - | - | - | - | ? | 31.3
COc1ccc(-c2nnc(SCC#CCO)o2)cc1OC | - | - | - | - | - | -
Cc1ccc(CN(Cc2ccco2)C(=O)c2ccccc2Cl)o1 | . | . | . | - | . | .
CCOc1ccc(NC(=O)c2ccc(NS(=O)(=O)c3cccs3)cc2)cc1 | - | - | - | - | - | -
NC1=NC(=O)/C(=C\c2cc([N+](=O)[O-])ccc2Cl)S1 | - | - | - | - | - | -
Cc1ccc(-c2noc(CCC(=O)Nc3ccc(F)cc3Cl)n2)cc1 | . | . | . | - | . | .
c1ccc(-c2ccc(-c3ccccn3)s2)nc1 | 132 | - | - | - | ? | 45
CO[C@@H]1[C@@H]2OP(=O)(O)OC[C@H]2O[C@H]1n1c(Sc2ccc(Cl)cc2)nc2c(N)ncnc21 | - | . | - | . | . | -
COc1cc(C(=O)NCC2CCCO2)ccc1OCc1ccc(Cl)cc1 (configuration not stated) | . | - | . | - | . | .
O=C(Cc1noc2ccccc12)Nc1ccccn1 | 88 | - | - | - | - | 54
COc1ccc(N2CCN(C(=S)NCCc3ccccc3)CC2)cc1 | . | - | . | - | . | .
Cc1ccc(NC(=O)c2c(C)oc3ccc(O)c(CN4CCCCCC4)c23)cc1 | . | . | . | - | . | .
CCOc1cc(/C=N/NC(=O)c2ccc(N(C)S(=O)(=O)c3ccccc3)cc2)ccc1OC | - | - | - | - | - | -
CCCC(C)NC(=O)c1cccc(Oc2ccccc2)c1 (configuration not stated) | 60 | - | - | - | - | 23
O=C(Cc1c[nH]c2ccccc12)Nc1nccs1 | - | - | - | - | - | -
COc1ccc(NC(=O)C2=C(C)Nc3ncnn3C2c2ccc[nH]2)cc1 (configuration not stated) | . | . | . | - | . | .
SMILES | Shiga toxin inh | RE007 growth inh | Giardia FBPA inh | TbPYK inhibitor | LmPK inhibitor | Cycloheximide cs
Cc1c(Cl)cccc1N=Cc1ccc([N+](=O)[O-])s1 | - | 16µM | - | - | - | -
COC(=O)c1ccc(-n2nnc(-c3nc(-c4ccc5c(c4)OCO5)no3)c2C)cc1 | . | . | . | - | . | .
CC(C)CC(=O)Nc1ccc2nc(SCC(=O)N3CCc4ccccc43)sc2c1 | . | . | . | - | . | .
Cc1ccc(C2CC(=O)Oc3cc4c(cc32)OCO4)cc1 (configuration not stated) | - | . | 50µM | . | . | -
N#CCc1ccc(NC(=O)/C=C/c2ccc([N+](=O)[O-])o2)cc1 | 56.3 | - | ? | - | - | 36.6
O=C(Nc1cccc(Cl)c1)Nc1cnccn1 | - | - | - | - | - | -
COc1ccc(Nc2nnc(SCC3CCCO3)s2)cc1 (configuration not stated) | - | - | - | - | - | 24.4
O=C(Nc1nc(-c2ccccc2)ns1)c1cccs1 | 68 | ? | - | - | - | 28
Cc1ccc(-c2ccc(/C=N/O)o2)cc1[N+](=O)[O-] | 61 | - | - | - | - | 35
Cc1ccc(C(=O)Nc2ccccc2N2CCCCC2)o1 | - | - | . | - | - | -
O=C(Nc1ccncc1)c1cc(S(=O)(=O)N2CCOCC2)ccc1Cl | . | - | . | - | . | .
C(=N\N(c1ccccc1)c1ccccc1)/c1ccc(N2CCOCC2)s1 | - | - | - | - | - | -
COc1ccccc1NC(=O)CSc1nnc(-c2ccc(C)cc2)o1 | - | - | - | - | - | 41
COc1ccc(C)cc1NC(=O)c1ccoc1C | - | - | - | - | - | -
CC#CC(=O)N1CCC(CO)(CCc2ccccc2)CC1 | - | - | - | - | - | 17.8
CC1=C/C(=C(/c2cc(C)c(O)c(Br)c2)c2ccccc2S(=O)(=O)O)C=C(Br)C1=O | - | ? | - | ? | 20µM | -
C=C1C[C@]23CC[C@H]4C(CO)(CO)C[C@@H](O)C[C@@]4(C)[C@@H]2CC[C@H]1C3 | . | . | - | . | . | .
CC(C)(C)c1ccc(C(=O)NCc2ccccc2)cc1 | 53 | - | - | - | - | 26
C/C(CC(=O)Nc1ccccn1)=N\NC(=O)c1ccc2ccccc2c1 | - | - | - | - | - | 15
CCN(CC)c1ccc(NC(=O)Nc2cccc(C(C)=O)c2)cc1 | 46.2 | - | - | ? | - | -
O=C(NCCCc1ccccc1)c1ccc(F)cc1 | 55 | - | - | - | - | 34
COc1ccnc(Oc2ccc3ccccc3c2)c1C#N | 60 | - | - | - | - | 61
C=CCNC1=C(Cl)C(=O)c2ccccc2C1=O | + | 20µM | ? | - | - | -
O=c1[nH]c2ccccc2c(O)c1O | - | - | 4µM | ? | - | -
COCCCNC(=O)C[C@@H]1C[C@@]2(C(=O)OC)CC(C)(C)CC=C2N(Cc2ccc3c(c2)OCO3)C1=O | . | - | . | . | . | .
CC(C)CNC(=S)N1CCC(c2nc(-c3ccc(F)cc3)no2)CC1 | - | - | - | - | - | -
O=C1C(Nc2ccccc2)=C(N2CCCCC2)C(=O)c2ccccc21 | 72 | ? | ? | - | - | 31
O=C(Nc1ccc(Cl)cc1)/C(=C/c1cccc(O)c1)c1nc2ccccc2s1 | 154.0 | - | - | - | - | 94.7
Cn1cccc1C(=O)N1CCC2(CCCN(C(=O)Nc3cccc(C#N)c3)C2)CC1 | . | . | - | - | . | .
